Compound activity (PubChem)
OTUD3 inh = inhibitors of human OTUD3 deubiquitinase; Q5T2D3; purified OTUD3, Ub-rhodamine fluorescence, 2 h; inhibition, % at 25 µM; hit rate 0.7% among 47,000; AID 1645858
USP17 block = blocks human USP17 ubiquitin-rhodamine cleavage; inhibition, % at 50 µM; hit rate 6.5% among 47,000; purified USP17, Ub-rhodamine cleavage fluorescence, 3 h
USP30 inh = blocks human USP30 ubiquitin-rhodamine cleavage; Q70CQ3; purified USP30, Ub-rhodamine cleavage fluorescence; inhibition, % at 25 µM; hit rate 5.3% among 47,000; AID 1645860
Target sequence (Q70CQ3 whole entry, looked up): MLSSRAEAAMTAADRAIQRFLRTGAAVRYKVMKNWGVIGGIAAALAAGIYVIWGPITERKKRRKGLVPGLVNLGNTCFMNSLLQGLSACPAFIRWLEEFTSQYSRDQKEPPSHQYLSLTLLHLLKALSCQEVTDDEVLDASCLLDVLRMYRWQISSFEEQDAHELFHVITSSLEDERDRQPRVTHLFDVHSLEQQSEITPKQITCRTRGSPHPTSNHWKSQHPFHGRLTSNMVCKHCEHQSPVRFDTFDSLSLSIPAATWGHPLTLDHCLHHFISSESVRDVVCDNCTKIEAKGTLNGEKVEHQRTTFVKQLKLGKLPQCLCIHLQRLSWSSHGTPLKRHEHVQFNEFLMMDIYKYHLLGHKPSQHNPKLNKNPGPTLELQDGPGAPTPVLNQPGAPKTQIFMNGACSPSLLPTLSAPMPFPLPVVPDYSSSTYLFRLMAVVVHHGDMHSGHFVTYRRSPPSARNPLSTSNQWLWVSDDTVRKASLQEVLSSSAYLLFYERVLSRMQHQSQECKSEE
USP28 inh = blocks human USP28 ubiquitin-rhodamine cleavage | Q96RU2 | purified USP28, Ub-rhodamine cleavage fluorescence, 30 min | inhibition, % at 25 µM | hit rate 3% among 47,000 | AID 1645857
Numbers without * were called inactive. A selection: hits, their analogues and other compounds. The true share with any hit is near 12%. Rule as the data show it: active = inhibition above about 30%; inactive = the rest.

`Cc1cc(=O)oc2c1c(C)nn2-c1ccc([N+](=O)[O-])cc1` gave OTUD3 inh -8, USP17 block -19, USP30 inh -43 and USP28 inh -20.
CCC1CCCCN1C(=O)Cn1c(=O)n(CCCC(=O)NCc2ccc(C)cc2)c(=O)c2sccc21 (stereo not drawn) was read as OTUD3 inh -4 and USP17 block -13.
`COc1ccc(NC(=O)Nc2cccc(-c3nnc(-c4ccccc4)o3)c2)cc1OC` gave OTUD3 inh 19, USP17 block 20, USP30 inh 51* and USP28 inh 18.
Cc1cc(CNC(=O)c2nnn(-c3cccc4c3CCN(C3CCOCC3)C4)c2C)on1 was read as OTUD3 inh -30, USP17 block -40, USP30 inh -193 and USP28 inh -40.
For Cc1cc(C(=O)CSc2nc3ccccc3[nH]2)c(C)n1C1CC1 the results were OTUD3 inh -3 and USP17 block -10.
`Cc1ccc(-n2c(=O)[nH]c3c(C(N)=O)nc(-c4cccnc4)nc32)cc1` gave OTUD3 inh 31*, USP17 block 34*, USP30 inh 34* and USP28 inh 19.
`O=C(N[C@@H]1C[C@@H](Oc2ccccc2)[C@H](O)[C@H]1N1CCCC1)c1cscn1` gave OTUD3 inh -10, USP17 block -19, USP30 inh -59 and USP28 inh -30.
COc1cccc(CN2CCN(c3ccc(F)cc3)C2=O)c1 was read as OTUD3 inh -2, USP17 block -4, USP30 inh 6 and USP28 inh 40*.
For O=C(Nc1ccc(F)cc1)Nc1ccc(NC(=O)c2ccccc2O)cc1 the results were OTUD3 inh 0, USP17 block 34*, USP30 inh -13 and USP28 inh -3.
For CCOC(=O)N1CCN(c2cc(C(C)C)nc3nc(-c4cccnc4)nn23)CC1 the results were OTUD3 inh 0, USP17 block 25, USP30 inh 33* and USP28 inh -1.
For COc1ccccc1NC(=O)Nc1ccc(NC(=O)c2ccccc2O)cc1 the results were OTUD3 inh -5, USP17 block 31*, USP30 inh 59* and USP28 inh 9.
`COc1ccc(C)cc1S(=O)(=O)NNc1nc(C)cc(C)n1` gave OTUD3 inh 0, USP17 block 34*, USP30 inh 7 and USP28 inh 8.
For O=C(CSc1n[nH]c2nc3ccccc3n12)Nc1ccc2c(c1)OCO2 the results were OTUD3 inh 1, USP17 block -28, USP30 inh 1 and USP28 inh 37*.
For CCCn1c(=O)n(CC(=O)c2ccc(Cl)cc2)c2c(C(N)=O)nc(-c3ccco3)nc21 the results were OTUD3 inh -34, USP17 block 38*, USP30 inh -183 and USP28 inh -36.
COc1ccc(C2c3[nH]c4ccccc4c3C[C@H]3C(=O)N(c4ccc(C(=O)NCCc5ccccc5F)cc4)C(=O)N23)cc1 (stereo partly drawn) was read as OTUD3 inh -92, USP17 block -134, USP30 inh inactive and USP28 inh -229.
`Cc1ccc(C2CC(=O)Nc3c2c(C)nn3-c2ccc3nnc(C)n3n2)cc1` (stereo not drawn) gave OTUD3 inh 8, USP17 block 4, USP30 inh 35* and USP28 inh 21.
CC1=C[C@H]2N(c3ccc(C)cc31)[C@H](C(=O)c1cccs1)[C@@H](C(=O)c1ccc(F)cc1)[C@]21C(=O)Nc2ccccc21 was read as OTUD3 inh -22, USP17 block 59*, USP30 inh -72 and USP28 inh 1.
For O=C(CCn1cnc2ccccc2c1=O)Nc1ccc(Cl)cc1 the results were OTUD3 inh 7, USP17 block 40*, USP30 inh 14 and USP28 inh 21.
COc1ccccc1NS(=O)(=O)c1ccc2oc(SCC(=O)c3ccccc3)nc2c1 was read as OTUD3 inh 5, USP17 block 1, USP30 inh 3 and USP28 inh 64*.
For O=C(Nc1cccc(F)c1)c1ccc(N2CCCCS2(=O)=O)cc1Cl the results were OTUD3 inh 12, USP17 block 22, USP30 inh 0 and USP28 inh 33*.
O=C(Nc1nnc(CCc2ccccc2)s1)C(=O)c1c[nH]c2ccccc12 was read as OTUD3 inh 4, USP17 block 23, USP30 inh 35* and USP28 inh 11.
`Cc1nn(-c2ccccc2)c2[nH]c(=O)c(CNc3ccccc3)cc12` gave OTUD3 inh -22, USP17 block 27, USP30 inh -38 and USP28 inh -38.
Cc1ccccc1CN1C(=O)C(O)(c2c(C)[nH]c3ccccc23)c2ccccc21 (stereo not drawn) was read as OTUD3 inh -9, USP17 block -9, USP30 inh -32 and USP28 inh 0.
For O=C(CCCCn1c(=O)c2ccccc2n(CC(=O)Nc2ccc(Br)cc2F)c1=O)NCc1ccco1 the results were OTUD3 inh -172, USP17 block -134, USP30 inh inactive and USP28 inh -250.
`CCc1nc(SCc2cccc(F)c2)c2oc3ccccc3c2n1` gave OTUD3 inh 24, USP17 block 53*, USP30 inh 47* and USP28 inh 20.
For O=C(Nc1ccc(F)c(F)c1)c1cnc(N2CCOCC2)nc1 the results were OTUD3 inh 10, USP17 block 7, USP30 inh 3 and USP28 inh 11.
For Cc1nn(-c2ccccc2)c(C)c1C(=O)OCC(=O)Nc1cccc(C#N)c1 the results were OTUD3 inh 8, USP17 block 8, USP30 inh 5 and USP28 inh 66*.
For Cc1ccc(-c2nc(NC(=O)COc3cc(C)cc(C)c3)no2)cc1 the results were OTUD3 inh -7, USP17 block 1, USP30 inh 0 and USP28 inh -9.
Screening CC(=O)N1CCC(C(=O)Nc2ccc(N3CCOCC3)cc2)CC1 returned OTUD3 inh -8, USP17 block -8, USP30 inh -33 and USP28 inh -11.
For COc1cccc(NC(=O)NC2CCN(c3ccccc3)C2=O)c1 (stereo not drawn) the results were OTUD3 inh 7, USP17 block 9, USP30 inh 15 and USP28 inh 6.
CCNC(=O)c1cc2nc(N(C)C)n(-c3ccccc3)c2s1 was read as OTUD3 inh -6, USP17 block 38*, USP30 inh -38 and USP28 inh 22.
For CCC(Nc1ccc(F)cc1)C(=O)Nc1cc(C)on1 (stereo not drawn) the results were OTUD3 inh -8, USP17 block -2, USP30 inh -18 and USP28 inh -6.
`CCc1csc(-c2cn(CC(=O)Nc3cccc(C)c3C)cn2)n1` gave OTUD3 inh 17, USP17 block 51*, USP30 inh 58* and USP28 inh 20.
`O=C(Nc1ccccc1)Nc1ccc2ncccc2c1` gave OTUD3 inh -6, USP17 block -20, USP30 inh -17 and USP28 inh 7.
